According to PubChem BioAssay (NCATS):
Records with an inconclusive call do not appear. This is one part of the list. Calls of active or inactive are those of the source. Calls come from the whole dose curve; as a rule, active = well fitted curve in the direction sought with a large enough effect; inconclusive = small, poorly fitted or top-dose-only effect, or another doubt; inactive = no such curve, though single readings can be large; an effect the other way counts as inactive or inconclusive.

Legend:
[1] = molecular target: RecQ-like DNA helicase BLM (Homo sapiens) (UniProt P54132); assay: qHTS Validation Assay for Inhibitors of Bloom's syndrome helicase (BLM) (AID 2364)
Sequence of RecQ-like DNA helicase BLM (Homo sapiens) (P54132 whole entry, looked up): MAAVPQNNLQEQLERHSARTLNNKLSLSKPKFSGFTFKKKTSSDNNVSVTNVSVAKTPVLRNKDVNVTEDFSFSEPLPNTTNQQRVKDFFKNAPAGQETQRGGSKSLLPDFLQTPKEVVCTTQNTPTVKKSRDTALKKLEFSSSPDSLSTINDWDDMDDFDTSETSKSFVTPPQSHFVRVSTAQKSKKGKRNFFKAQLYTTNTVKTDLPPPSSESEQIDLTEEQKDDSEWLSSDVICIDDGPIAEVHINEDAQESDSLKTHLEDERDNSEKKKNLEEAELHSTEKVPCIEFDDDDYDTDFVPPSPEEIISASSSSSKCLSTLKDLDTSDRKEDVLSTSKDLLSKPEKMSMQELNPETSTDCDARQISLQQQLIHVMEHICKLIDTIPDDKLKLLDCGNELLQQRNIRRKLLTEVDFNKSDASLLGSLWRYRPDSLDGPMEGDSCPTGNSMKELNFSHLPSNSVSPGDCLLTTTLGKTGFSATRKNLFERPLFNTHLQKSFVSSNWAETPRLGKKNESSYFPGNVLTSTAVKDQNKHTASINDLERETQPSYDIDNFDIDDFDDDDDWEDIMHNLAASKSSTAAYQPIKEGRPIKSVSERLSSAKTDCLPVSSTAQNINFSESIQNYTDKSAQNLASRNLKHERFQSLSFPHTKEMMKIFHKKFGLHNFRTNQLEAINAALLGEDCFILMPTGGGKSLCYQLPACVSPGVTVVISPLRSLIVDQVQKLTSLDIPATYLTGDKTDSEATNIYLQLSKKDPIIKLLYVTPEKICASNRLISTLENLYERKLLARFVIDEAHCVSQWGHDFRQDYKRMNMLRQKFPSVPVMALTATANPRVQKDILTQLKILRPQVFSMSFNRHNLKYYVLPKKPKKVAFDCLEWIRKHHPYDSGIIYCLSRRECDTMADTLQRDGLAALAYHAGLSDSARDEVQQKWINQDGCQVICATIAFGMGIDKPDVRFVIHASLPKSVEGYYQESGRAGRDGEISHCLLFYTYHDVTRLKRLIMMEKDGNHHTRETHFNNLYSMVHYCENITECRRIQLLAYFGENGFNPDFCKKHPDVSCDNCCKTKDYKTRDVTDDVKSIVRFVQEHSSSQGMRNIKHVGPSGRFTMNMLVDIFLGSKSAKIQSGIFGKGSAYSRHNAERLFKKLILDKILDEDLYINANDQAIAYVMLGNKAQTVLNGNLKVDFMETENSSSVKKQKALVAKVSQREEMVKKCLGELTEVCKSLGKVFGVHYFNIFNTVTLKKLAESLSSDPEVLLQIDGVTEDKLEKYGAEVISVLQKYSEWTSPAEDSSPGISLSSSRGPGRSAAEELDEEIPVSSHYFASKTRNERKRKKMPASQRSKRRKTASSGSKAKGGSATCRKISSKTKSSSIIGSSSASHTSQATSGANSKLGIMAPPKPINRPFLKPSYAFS
How it was run: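 50 nM BLM preincubated 15 min at room temperature with compound in pH 8.0 Tris buffer containing 2.5 ug/ml poly(dI-dC); started with 200 nM TAMRA/BHQ-2 forked duplex and 2 mM ATP (final). Unwinding read as TAMRA fluorescence increase, two reads 2 h apart.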

[2] = Cytometric Cell-Based qHTS for Inhibitors of the mTORC1 Signaling Pathway in MEF (Tsc2-/-, p53-/-) Cells (AID 2660);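 note: Tsc2 and p53 null MEFs carrying empty vector with compound for 24 h; percent of cells above a phospho-rpS6 to PI ratio cutoff in each well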
From the text: NIH Molecular Libraries Probe Production Centers Network [MLPCN]
NIH Chemical Genomics Center [NCGC]
Assay Submitter (PI): Blenis, John; Hoffman, Greg; Harvard University
NCGC Assay Overview: The mammalian target of rapamycin (mTOR) is an intracellular serine/threonine kinase Aberrant regulation of mTOR signaling plays a causative role in a number of human diseases, including cancer, benign tumors such as lymphangioleiomyomatosis (LAM) and Tuberous Sclerosis Complex (TSC), and metabolic diseases such as diabetes and obesity. This project aims to identify inhibitors of ribosomal protein S6 (rpS6) phosphorylation. The phosphorylation of rpS6 is a key event downstream of mTOR activation. […]
For quantitative high throughput analysis of mTORC1 signaling, we developed a cell-based assay for immuno-fluorescence based detection of rpS6 phosphorylation on the Acumen Explorer that will be used a platform for the primary small molecule screen. […] The fluorescence emission from the Alexa-488 conjugated rpS6 phospho-235/236 antibody staining is selected using a […] band pass filter. Fluorescence emission from the PI stain is selected using a 575-640 nm band pass filter. The normalized phospho-S6 staining is calculated as the ratio of the integrated Alexa 488 intensity divided by the integrated PI intensity for the single concentration rapamycin control (7.5 nM) and DMSO columns. […]

[3] = High Content Imaging Cell-Based qHTS for Inhibitors of the mTORC1 Signaling Pathway in MEF (Tsc2-/-, p53-/-) Cells (AID 2666); settings: at 38.3 µM (top of the series);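 note: percent of cells scored positive for phospho-rpS6 Ser235/236 immunostaining by imaging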
How it was run: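 MEF Tsc2-/- p53-/- (empty vector), DMEM/10% FBS; cpd 24 h 37 °C; PFA fix, Alexa-488 p-rpS6 S235/236 Ab, Hoechst; imaged; rapamycin-defined inhibition; % positive cells/well.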

[4] = High Content Imaging Cell-Based qHTS for Inhibitors of the mTORC1 Signaling Pathway in MEF Cells (AID 2667);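 note: Tsc2-/- p53-/- MEFs stably re-expressing wild-type Tsc2 exposed 24 h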
How it was run: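 Read-out is the share of phospho-rpS6-positive cells per well, from Hoechst-normalized Alexa-488 Ser235/236 staining imaged on IN Cell. Cells: WT Tsc2-expressing Tsc2-/-, p53-/- MEFs exposed to compound for 24 hrs.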

[5] = Cytometry Cell-Based qHTS for Inhibitors of the mTORC1 Signaling Pathway in MEF cells (AID 2668);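 note: Tsc2-/- p53-/- mouse embryonic fibroblasts stably re-expressing wild-type Tsc2; percent cells positive for phospho-rpS6 Ser235/236 relative to propidium iodide stain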
How it was run: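 WT MEFs (Tsc2-/-, p53-/- stably re-expressing WT Tsc2) in DMEM + 10% FBS received compounds 24 hrs after plating, for 24 hrs at 37 degree Celsius. Fixed cells stained with Alexa-488 anti-phospho-rpS6 Ser235/236 and propidium iodide; laser-scanning cytometry read-out.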

[6] = Validation screen for small molecules that induce DNA re-replication in MCF 10A normal breast cells (AID 463097); note: nearly all actives have a fitted effect of over 60% in size
How it was run: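 Readout: Hoechst nuclear fluorescence intensity, 405 ex / 500-530 em, by scanning plate imager; re-replication scored as increase in nuclei with elevated DNA content. Cells exposed to compound 48 hr, 37 C, 5% CO2 beforehand.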

[7] = molecular target: Ubiquitin carboxyl-terminal hydrolase 2 (Homo sapiens) (UniProt O75604); assay: qHTS Validation Assay for Inhibitors of Ubiquitin-specific Protease USP2a Using CHOP2 as the Reporter (AID 463106)
Sequence of Ubiquitin carboxyl-terminal hydrolase 2 (Homo sapiens) (O75604 whole entry, looked up): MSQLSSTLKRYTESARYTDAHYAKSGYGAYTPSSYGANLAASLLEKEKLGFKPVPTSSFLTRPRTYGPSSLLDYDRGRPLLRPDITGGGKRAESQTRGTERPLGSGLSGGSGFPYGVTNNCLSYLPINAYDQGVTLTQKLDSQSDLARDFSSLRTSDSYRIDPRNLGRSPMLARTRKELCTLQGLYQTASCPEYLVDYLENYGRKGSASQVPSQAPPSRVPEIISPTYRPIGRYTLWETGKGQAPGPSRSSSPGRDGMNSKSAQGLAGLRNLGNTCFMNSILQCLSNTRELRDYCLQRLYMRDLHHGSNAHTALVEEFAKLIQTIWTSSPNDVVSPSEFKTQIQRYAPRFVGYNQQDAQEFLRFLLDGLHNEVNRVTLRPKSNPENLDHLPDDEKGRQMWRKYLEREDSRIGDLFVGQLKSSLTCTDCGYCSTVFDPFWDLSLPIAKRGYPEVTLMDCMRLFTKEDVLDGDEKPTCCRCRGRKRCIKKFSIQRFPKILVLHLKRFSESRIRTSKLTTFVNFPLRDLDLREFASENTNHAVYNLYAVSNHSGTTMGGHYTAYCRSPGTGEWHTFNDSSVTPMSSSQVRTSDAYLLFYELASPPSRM
How it was run: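 Fluorescence read-out at Ex 485nm/Em 531nm after 60min RT, following addition of 25nM Ub-CHOP2 plus 25nM reporter substrate to USP2 core (10nM) pretreated 30min with compound. Data normalized to NEM full inhibition; concentration-response curves fitted.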

[8] = molecular target: Endonuclease 4 (Escherichia coli (strain K12)) (UniProt P0A6C1); assay: Counterscreen for APE1 Inhibitors: qHTS Assay for Inhibitors of Endonuclease IV (AID 2565)
How it was run: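 Read-out: fluorescence rise (ex 525/em 598 nm) from incision of a TAMRA/BHQ-2 double-stranded THF abasic-site substrate (50 nM), measured kinetically; third-minus-first read difference gave reaction progress. Enzyme 2 nM.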

[9] = molecular target: DNA repair nuclease/redox regulator APEX1 (Homo sapiens) (UniProt P27695); assay: Confirmation qHTS Assay for Inhibitors of the Human Apurinic/apyrimidinic Endonuclease 1 (APE1) (AID 2572); settings: purified APE1, fluorogenic abasic-site DNA cleavage; note: potency is the fitted concentration of half-maximal effect; nearly all actives have a fitted effect of over 30% in size
Sequence of DNA repair nuclease/redox regulator APEX1 (Homo sapiens) (P27695 whole entry, looked up): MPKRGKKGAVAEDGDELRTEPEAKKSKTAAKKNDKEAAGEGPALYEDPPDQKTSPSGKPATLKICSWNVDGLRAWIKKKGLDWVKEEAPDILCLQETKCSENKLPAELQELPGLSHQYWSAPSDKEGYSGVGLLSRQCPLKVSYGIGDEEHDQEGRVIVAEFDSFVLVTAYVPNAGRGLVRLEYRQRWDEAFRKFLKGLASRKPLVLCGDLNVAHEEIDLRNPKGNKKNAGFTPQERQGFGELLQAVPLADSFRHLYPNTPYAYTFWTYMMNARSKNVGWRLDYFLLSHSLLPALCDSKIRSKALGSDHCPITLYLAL
How it was run: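 APE1 preincubated 15 min RT with compound; 50 nM TAMRA/BHQ-2 THF-abasic duplex added; kinetic fluorescence, 3 reads at 60 s intervals, Ex 525/Em 598; progress = read 3 minus read 1.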

[10] = molecular target: DNA repair nuclease/redox regulator APEX1 (Homo sapiens) (UniProt P27695); assay: qHTS FP-Based Assay for Inhibitors of the Human Apurinic/apyrimidinic Endonuclease 1 (APE1) (AID 2573)

Measured: Potency

CN1Cc2c(N)cccc2C(c2ccccc2)C1 (configuration not stated)
inactive: [1] | [2] | [3] | [4] | [5] | [6] | [7]

CC[N+](C)(C)Cc1ccccc1Br
inactive: [1] | [6]

Oc1cc(O)c2c(c1)OC(c1ccc(O)c(O)c1)C(O)C2 (configuration not stated)
inactive: [8] | [10]
active: [9] 2.51 µM
